For 9 compounds, growth inhibition results are on record in PubChem BioAssay (NCI).

A short description of assay [1]: NCI Yeast Anticancer Drug Screen. Data for the rad50 strain (AID 155).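 Also: 0% = growth of vehicle-only cultures of the same strain.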 To be noted: S. cerevisiae rad50 strain growth inhibition, stronger effect = higher value. A digest of the protocol:
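Growth of the mutant yeast was measured after compound exposure and referenced to vehicle-treated cultures.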

The nature of assay [2]: NCI Yeast Anticancer Drug Screen. Data for the mec2-1 strain (AID 157). The following applies: S. cerevisiae mec2-1 strain, stronger effect = higher value. A digest of the protocol:
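Mutant yeast (mec2-1) grown with compound; growth inhibition relative to vehicle control reported.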

Assay [3] is described as follows: NCI Yeast Anticancer Drug Screen. Data for the sgs1 mgt1 strain (AID 161).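 Also: 0% = growth of cultures given vehicle only.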 The following applies: S. cerevisiae sgs1 mgt1 strain, stronger effect = higher value. A digest of the protocol: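 This yeast growth screen uses a strain with defined DNA-repair lesions; compound-treated growth is compared with vehicle-treated growth.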
Assay [4] can be described thus: NCI Yeast Anticancer Drug Screen. Data for the cln2 rad14 strain (AID 165).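 Also: 0% = growth equal to vehicle treated cultures.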 The following applies: S. cerevisiae cln2 rad14 strain, stronger effect = higher value. A digest of the protocol: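 Readout is yeast growth inhibition versus vehicle-treated controls, using a strain with cln2 and rad14 alterations exposed to compound.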
Assay [5] is described as follows: NCI Yeast Anticancer Drug Screen. Data for the bub3 strain (AID 167). To be noted: S. cerevisiae bub3 mutant strain, stronger effect = higher value. A digest of the protocol:
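Whole-cell yeast assay. The mutant strain was incubated with compounds, and growth inhibition was determined by comparison with vehicle-treated cells.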

Assay [6] can be described thus: NCI Yeast Anticancer Drug Screen. Data for the mlh1 rad18 strain (AID 175). To be noted: S. cerevisiae mlh1 rad18 strain growth inhibition, stronger effect = higher value. An outline of the steps:
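Genetically defined yeast (DNA repair-deficient) exposed to compounds; growth inhibition determined relative to vehicle.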

Where [7] appears, read: at 5.0 µM (retest, dose inferred, filed as 0.5).
Where [8] appears, read: at 50.0 µM (retest, dose inferred, filed as 5.0).

This is part of a sample that, as a whole, favours compounds with a hit. Of some 79,000 tested, about 15% had one in any assay. A number with no mark means an inactive call. Calls of active or inactive are those of the source. Rule as the data show it: active = growth inhibition above about 70%; inactive = the rest.

As to `O=C(Oc1cc(Cl)c(Cl)cc1Cl)c1ccco1`, the growth inhibition in assay [1] (setting [7]) is 0%; in assay [1] (setting [8]), -1%; in assay [1] (at 50.0 µM), -1.8%; in assay [2] (setting [7]) it was 4%; in assay [2] (setting [8]), 5%; in assay [2] (at 50.0 µM), -5.4%. For the same compound, the growth inhibition is 0% in assay [3] (setting [7]); -3% in assay [3] (setting [8]); 23.9% in assay [3] (at 50.0 µM); 3% in assay [4] (setting [7]); -5% in assay [4] (setting [8]); -10.2% in assay [4] (at 50.0 µM). For the same compound, the growth inhibition is 30% in assay [5] (setting [7]); 18% in assay [5] (setting [8]); 84.8% (active) in assay [5] (at 50.0 µM); 1% in assay [6] (setting [7]); -4% in assay [6] (setting [8]); -0.9% in assay [6] (at 50.0 µM).
For the compound `CC(C)=CN(C)C` (tested in a mixture with another compound), the growth inhibition is -120% in assay [1] (setting [7]); 87% (active) in assay [1] (setting [8]); 93.5% (active) in assay [1] (at 50.0 µM); -36% in assay [2] (setting [7]); 91% (active) in assay [2] (setting [8]); 96.7% (active) in assay [2] (at 50.0 µM). Further, the growth inhibition was -42% in assay [3] (setting [7]); 89% (active) in assay [3] (setting [8]); 91.7% (active) in assay [3] (at 50.0 µM); -55% in assay [4] (setting [7]); 97% (active) in assay [4] (setting [8]); 98.4% (active) in assay [4] (at 50.0 µM). Besides, the growth inhibition was -68% in assay [5] (setting [7]); 83% (active) in assay [5] (setting [8]); 91.2% (active) in assay [5] (at 50.0 µM); -113% in assay [6] (setting [7]); 95% (active) in assay [6] (setting [8]); 95.8% (active) in assay [6] (at 50.0 µM).
For the compound `C/C=C(\CCC1NCCc2c1[nH]c1ccccc21)[Si](C)(C)C` (configuration not stated), the growth inhibition is -20% in assay [1] (setting [7]); 99% (active) in assay [1] (setting [8]); 96.3% (active) in assay [1] (at 50.0 µM); -4% in assay [2] (setting [7]); 99% (active) in assay [2] (setting [8]); 86.5% (active) in assay [2] (at 50.0 µM). For the same compound, the growth inhibition in assay [3] (setting [7]) was 19%; in assay [3] (setting [8]), 99% (active); in assay [3] (at 50.0 µM), 93.1% (active); in assay [4] (setting [7]) it was 4%; in assay [4] (setting [8]), 99% (active); in assay [4] (at 50.0 µM) it was 75.3% (active). The growth inhibition in assay [5] (setting [7]) is 11%; in assay [5] (setting [8]), 98% (active); in assay [5] (at 50.0 µM), 77.8% (active); in assay [6] (setting [7]) it was -21%; in assay [6] (setting [8]), 100% (active); in assay [6] (at 50.0 µM), 95.8% (active).
On to `CCCCc1c2c(nc3c1CCC/C3=C\c1ccccc1)C(=O)C(CN(C)C)CC2` (configuration not stated), for which the growth inhibition was 16% in assay [1] (setting [7]); 96% (active) in assay [1] (setting [8]); 86.3% (active) in assay [1] (at 50.0 µM); 10% in assay [2] (setting [7]); 97% (active) in assay [2] (setting [8]); 89.1% (active) in assay [2] (at 50.0 µM). Further, the growth inhibition in assay [3] (setting [7]) is 29%; in assay [3] (setting [8]), 97% (active); in assay [3] (at 50.0 µM) it was 86.5% (active); in assay [4] (setting [7]), 11%; in assay [4] (setting [8]), 96% (active); in assay [4] (at 50.0 µM), 86.8% (active). Moreover, the growth inhibition in assay [5] (setting [7]) was 13%; in assay [5] (setting [8]), 95% (active); in assay [5] (at 50.0 µM), 84.5% (active); in assay [6] (setting [7]), 11%; in assay [6] (setting [8]) it was 96% (active); in assay [6] (at 50.0 µM) it was 84.5% (active).
Turning to `Nc1ccc(-c2cccc(-c3ccccc3)c2)cc1`, the growth inhibition in assay [1] (setting [7]) is -8%; in assay [1] (setting [8]), 94% (active); in assay [1] (at 50.0 µM), 98% (active); in assay [2] (setting [7]), -11%; in assay [2] (setting [8]), 94% (active); in assay [2] (at 50.0 µM) it was 97.7% (active). Moreover, the growth inhibition in assay [3] (setting [7]) was -11%; in assay [3] (setting [8]), 97% (active); in assay [3] (at 50.0 µM), 96.2% (active); in assay [4] (setting [7]) it was -40%; in assay [4] (setting [8]), 96% (active); in assay [4] (at 50.0 µM) it was 98.7% (active). The growth inhibition is -15% in assay [5] (setting [7]); 97% (active) in assay [5] (setting [8]); 98.3% (active) in assay [5] (at 50.0 µM); -27% in assay [6] (setting [7]); 97% (active) in assay [6] (setting [8]); 97.6% (active) in assay [6] (at 50.0 µM).
Take `COc1ccc(NC(=O)/C(=C/c2ccccc2)C(C)=O)cc1`: the growth inhibition in assay [1] (setting [7]) was 59%; in assay [1] (setting [8]), 98% (active); in assay [1] (at 50.0 µM), 98.1% (active); in assay [2] (setting [7]), 57%; in assay [2] (setting [8]), 99% (active); in assay [2] (at 50.0 µM), 98.2% (active). Moreover, the growth inhibition in assay [3] (setting [7]) is 53%; in assay [3] (setting [8]), 98% (active); in assay [3] (at 50.0 µM), 98.5% (active); in assay [4] (setting [7]), 19%; in assay [4] (setting [8]), 95% (active); in assay [4] (at 50.0 µM), 97.5% (active). The growth inhibition in assay [5] (setting [7]) was 65%; in assay [5] (setting [8]), 98% (active); in assay [5] (at 50.0 µM), 98.1% (active); in assay [6] (setting [7]), 68%; in assay [6] (setting [8]), 99% (active); in assay [6] (at 50.0 µM) it was 98.1% (active).
Turning to `COC(=O)CCC(=O)NCCc1ccc2c([nH]c3ccccc32)c1C`, the growth inhibition in assay [1] (setting [7]) is 12%; in assay [1] (setting [8]), 5%; in assay [1] (at 50.0 µM), 55.6%; in assay [2] (setting [7]), 5%; in assay [2] (setting [8]), -1%; in assay [2] (at 50.0 µM), 59.7%. Further, the growth inhibition in assay [3] (setting [7]) was 4%; in assay [3] (setting [8]) it was 11%; in assay [3] (at 50.0 µM), 71.2% (active); in assay [4] (setting [7]), 5%; in assay [4] (setting [8]) it was -7%; in assay [4] (at 50.0 µM) it was 93% (active). Moreover, the growth inhibition in assay [5] (setting [7]) is 5%; in assay [5] (setting [8]), 4%; in assay [5] (at 50.0 µM), 63.5%; in assay [6] (setting [7]), 3%; in assay [6] (setting [8]), -2%; in assay [6] (at 50.0 µM), 91% (active).
`CCN(CC)CCCC(C)Nc1cc(F)cc2cccnc12` (configuration not stated): the growth inhibition in assay [1] (setting [7]) was 10%; in assay [1] (setting [8]), 81% (active); in assay [1] (at 50.0 µM), 93.2% (active); in assay [2] (setting [7]) it was 4%; in assay [2] (setting [8]) it was 31%; in assay [2] (at 50.0 µM), 63.2%. Further, the growth inhibition was 28% in assay [3] (setting [7]); 75% (active) in assay [3] (setting [8]); 88.8% (active) in assay [3] (at 50.0 µM); 10% in assay [4] (setting [7]); 30% in assay [4] (setting [8]); 44.9% in assay [4] (at 50.0 µM). Further, the growth inhibition in assay [5] (setting [7]) is 15%; in assay [5] (setting [8]), 41%; in assay [5] (at 50.0 µM) it was 88.3% (active); in assay [6] (setting [7]) it was 20%; in assay [6] (setting [8]), 69%; in assay [6] (at 50.0 µM) it was 85.9% (active).
As to `CCC(C)OC(=O)c1cccc(C)c1` (configuration not stated), the growth inhibition in assay [1] (setting [7]) is 0%; in assay [1] (setting [8]), 17%; in assay [1] (at 50.0 µM), 94.3% (active); in assay [2] (setting [7]), -2%; in assay [2] (setting [8]), 5%; in assay [2] (at 50.0 µM), -6.8%. In addition, the growth inhibition was 1% in assay [3] (setting [7]); 7% in assay [3] (setting [8]); -5.05% in assay [3] (at 50.0 µM); 1% in assay [4] (setting [7]); 6% in assay [4] (setting [8]); 38.5% in assay [4] (at 50.0 µM). Moreover, the growth inhibition was 2% in assay [5] (setting [7]); 23% in assay [5] (setting [8]); 6.95% in assay [5] (at 50.0 µM); -3% in assay [6] (setting [7]); 12% in assay [6] (setting [8]); 2% in assay [6] (at 50.0 µM).
